Experimental findings from PubChem BioAssay (Tox21) are described below.

Inconclusive results are not listed. Values without a mark were called inactive. Active and inactive are the calls of the source. The call rests on the fitted dose curve; in most records, active means well fitted curve in the direction sought with a large enough effect in the repeat runs; inconclusive means weak or mixed curves; inactive means no such curve, though single readings can be large; an effect the other way counts as inactive or inconclusive.

Assay [1] has as its target Cytochrome P450 2C19 (Homo sapiens) (UniProt P33261). The assay is described as follows: Cytochrome P450 Family 2 Subfamily C Member 19 (CYP2C19) small molecule antagonists: luciferase reporter qHTS assay (AID 1671197). Further: nearly all actives have a fitted effect of over 65% in size. On activity change, negative = inhibition: series mostly up to about 120 µM. The method, boiled down: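 Compounds were tested on CYP2C19 activity via proluciferin conversion to luciferin. The 37C, 1 h reaction followed NADPH addition; detection reagent stopped it.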

Assay [2] has as its target Cytochrome P450 1A2 (Homo sapiens) (UniProt P05177). Description: Cytochrome P450 Family 1 Subfamily A Member 2 (CYP1A2) small molecule antagonists: luciferase reporter qHTS assay (AID 1671199). Further: nearly all actives have a fitted effect of over 50% in size. On activity change, negative = inhibition: series mostly up to about 120 µM. The gist of the method:
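Read-out is luminescence from luciferin detection reagent (20 min) proportional to CYP1A2 activity; compounds in DMSO preincubated 10 min with enzyme and proluciferin substrate, then NADPH regeneration solution, 1 h, room temperature.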

The target of assay [3] is Voltage-gated inwardly rectifying potassium channel KCNH2 (Homo sapiens) (UniProt Q12809). Description: Human Ether-a-go-go-Related Gene (hERG) channel small molecule antagonists: fluorescence cell-based qHTS assay (AID 1671200). Further: nearly all actives have a fitted effect of over 50% in size.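 On activity change, negative = inhibition: hERG-expressing U2OS cells given a thallium stimulus after FluxOR II dye loading; series mostly up to about 77 µM.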 The gist of the method:
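Kinetic two-minute fluorescence traces, sampled at 1 s, were collected following thallium stimulus of U2OS cells (1000 per well) that had been cultured overnight at 37 C and loaded with FluxOR II.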

Assay [4] has as its target Cytochrome P450 2C9 (Homo sapiens) (UniProt P11712). Description: Cytochrome P450 Family 2 Subfamily C Member 9 (CYP2C9) small molecule antagonists: luciferase reporter qHTS assay (AID 1671198). Further: nearly all actives have a fitted effect of over 50% in size. On activity change, negative = inhibition: series mostly up to about 120 µM. The method, boiled down:
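P450-Glo proluciferin substrate with CYP2C9 enzyme; 10 min RT preincubation, then NADPH regeneration 1 h at 37C; luciferin detection reagent 20 min RT, luminescence in relative luminescence units.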

For assay [5], the target named is Cytochrome P450 3A4 (Homo sapiens) (UniProt P08684). The assay is described as follows: Cytochrome P450 Family 3 Subfamily A Member 4 (CYP3A4) small molecule antagonists: luciferase reporter qHTS assay (AID 1671201). Further: nearly all actives have a fitted effect of over 50% in size. On activity change, negative = inhibition: series mostly up to about 120 µM. The method, boiled down:
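Proluciferin-to-luciferin conversion by CYP3A4, NADPH-regenerated, 1 h RT; luminescence read as RLU. Ketoconazole as control.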
On the % scale 0 is the no-effect control and ±100 the full control effect; potency means the concentration at half of the fitted maximal effect.

Sequence of Cytochrome P450 2C19 (Homo sapiens) (P33261 whole entry, looked up): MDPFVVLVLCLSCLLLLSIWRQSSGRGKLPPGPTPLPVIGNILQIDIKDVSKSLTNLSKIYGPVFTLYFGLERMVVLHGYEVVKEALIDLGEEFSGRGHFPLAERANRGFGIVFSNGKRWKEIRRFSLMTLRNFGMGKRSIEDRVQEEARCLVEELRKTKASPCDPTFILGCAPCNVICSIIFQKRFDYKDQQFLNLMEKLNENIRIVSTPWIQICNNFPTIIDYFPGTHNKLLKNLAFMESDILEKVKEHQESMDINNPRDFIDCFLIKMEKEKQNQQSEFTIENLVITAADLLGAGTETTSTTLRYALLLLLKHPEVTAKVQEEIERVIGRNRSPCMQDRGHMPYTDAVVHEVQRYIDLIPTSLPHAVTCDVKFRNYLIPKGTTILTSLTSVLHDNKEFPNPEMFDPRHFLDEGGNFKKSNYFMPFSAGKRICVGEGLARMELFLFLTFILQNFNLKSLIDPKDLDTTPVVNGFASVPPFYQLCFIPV
Sequence of Cytochrome P450 2C9 (Homo sapiens) (P11712 whole entry, looked up): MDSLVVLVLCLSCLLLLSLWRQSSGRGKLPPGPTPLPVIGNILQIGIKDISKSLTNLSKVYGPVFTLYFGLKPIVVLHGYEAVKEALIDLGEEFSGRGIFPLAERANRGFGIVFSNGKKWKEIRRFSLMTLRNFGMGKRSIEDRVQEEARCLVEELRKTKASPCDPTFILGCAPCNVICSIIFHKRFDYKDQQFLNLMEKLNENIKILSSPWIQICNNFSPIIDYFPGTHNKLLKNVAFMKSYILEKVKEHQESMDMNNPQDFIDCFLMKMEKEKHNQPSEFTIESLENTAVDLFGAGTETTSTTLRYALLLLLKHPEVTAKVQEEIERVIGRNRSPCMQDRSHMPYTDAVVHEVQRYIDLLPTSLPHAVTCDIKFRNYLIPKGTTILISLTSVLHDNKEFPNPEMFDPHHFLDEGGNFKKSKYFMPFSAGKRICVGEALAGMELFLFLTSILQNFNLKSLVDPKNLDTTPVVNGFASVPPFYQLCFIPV
Sequence of Cytochrome P450 3A4 (Homo sapiens) (P08684 whole entry, looked up): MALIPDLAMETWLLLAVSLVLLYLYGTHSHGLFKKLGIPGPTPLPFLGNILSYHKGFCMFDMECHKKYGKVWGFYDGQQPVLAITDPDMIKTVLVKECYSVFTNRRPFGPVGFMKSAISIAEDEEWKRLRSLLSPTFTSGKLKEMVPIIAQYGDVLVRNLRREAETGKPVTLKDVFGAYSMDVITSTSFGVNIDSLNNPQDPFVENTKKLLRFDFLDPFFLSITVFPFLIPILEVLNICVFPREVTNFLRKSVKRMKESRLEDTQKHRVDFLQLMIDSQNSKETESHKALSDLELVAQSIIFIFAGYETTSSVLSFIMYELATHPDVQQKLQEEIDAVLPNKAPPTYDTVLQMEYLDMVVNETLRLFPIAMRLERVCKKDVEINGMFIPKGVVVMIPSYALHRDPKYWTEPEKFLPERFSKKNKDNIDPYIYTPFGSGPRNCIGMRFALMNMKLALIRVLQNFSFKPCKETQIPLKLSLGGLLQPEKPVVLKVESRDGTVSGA
Sequence of Cytochrome P450 1A2 (Homo sapiens) (P05177 whole entry, looked up): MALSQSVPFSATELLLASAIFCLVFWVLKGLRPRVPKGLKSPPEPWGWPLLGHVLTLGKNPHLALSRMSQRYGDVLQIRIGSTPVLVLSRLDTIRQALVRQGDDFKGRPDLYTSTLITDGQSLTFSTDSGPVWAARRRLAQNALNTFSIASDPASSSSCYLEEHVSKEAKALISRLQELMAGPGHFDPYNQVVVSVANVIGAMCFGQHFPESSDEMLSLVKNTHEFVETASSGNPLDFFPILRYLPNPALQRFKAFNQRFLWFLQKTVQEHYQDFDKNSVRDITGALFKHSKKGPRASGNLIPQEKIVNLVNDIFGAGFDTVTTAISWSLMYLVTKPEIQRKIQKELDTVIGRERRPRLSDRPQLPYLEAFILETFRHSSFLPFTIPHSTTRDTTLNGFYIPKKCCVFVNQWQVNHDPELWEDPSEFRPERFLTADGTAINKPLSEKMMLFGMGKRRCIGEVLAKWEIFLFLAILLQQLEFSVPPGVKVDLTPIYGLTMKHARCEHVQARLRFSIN
Sequence of Voltage-gated inwardly rectifying potassium channel KCNH2 (Homo sapiens) (Q12809 whole entry, looked up): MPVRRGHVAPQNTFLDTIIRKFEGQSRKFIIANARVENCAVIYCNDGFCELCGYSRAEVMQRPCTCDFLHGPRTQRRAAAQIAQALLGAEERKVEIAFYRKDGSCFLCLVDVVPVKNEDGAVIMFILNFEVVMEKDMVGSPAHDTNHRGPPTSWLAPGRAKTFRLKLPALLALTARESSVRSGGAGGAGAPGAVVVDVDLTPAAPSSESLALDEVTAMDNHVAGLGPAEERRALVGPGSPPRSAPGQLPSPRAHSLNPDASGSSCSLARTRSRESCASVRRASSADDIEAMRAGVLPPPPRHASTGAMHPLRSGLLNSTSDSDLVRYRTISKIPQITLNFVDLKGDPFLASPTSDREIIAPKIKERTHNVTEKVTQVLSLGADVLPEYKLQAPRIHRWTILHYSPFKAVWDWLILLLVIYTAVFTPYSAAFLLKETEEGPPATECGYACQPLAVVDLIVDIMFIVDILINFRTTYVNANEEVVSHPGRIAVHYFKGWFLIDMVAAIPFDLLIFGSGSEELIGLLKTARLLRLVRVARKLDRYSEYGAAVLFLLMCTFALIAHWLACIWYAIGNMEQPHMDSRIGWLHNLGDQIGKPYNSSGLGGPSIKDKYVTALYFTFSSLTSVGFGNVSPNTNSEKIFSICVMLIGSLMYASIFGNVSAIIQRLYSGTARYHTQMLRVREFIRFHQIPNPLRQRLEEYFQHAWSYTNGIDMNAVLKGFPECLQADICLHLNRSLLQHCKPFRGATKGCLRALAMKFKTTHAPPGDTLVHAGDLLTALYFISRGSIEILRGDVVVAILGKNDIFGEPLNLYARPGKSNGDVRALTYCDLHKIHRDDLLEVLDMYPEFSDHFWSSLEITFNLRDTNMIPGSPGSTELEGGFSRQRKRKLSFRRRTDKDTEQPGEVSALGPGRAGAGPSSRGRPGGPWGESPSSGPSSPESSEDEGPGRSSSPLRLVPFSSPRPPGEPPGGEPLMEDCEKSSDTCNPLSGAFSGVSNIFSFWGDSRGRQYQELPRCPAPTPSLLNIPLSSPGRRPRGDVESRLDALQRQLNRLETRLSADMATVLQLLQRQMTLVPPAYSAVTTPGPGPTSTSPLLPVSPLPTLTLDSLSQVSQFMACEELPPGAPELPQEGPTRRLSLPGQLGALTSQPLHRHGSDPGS

With `Cc1ccc(C(=O)Oc2ccc(C(O)CNC(C)(C)C)cc2OC(=O)c2ccc(C)cc2)cc1` (configuration not stated), the Potency result in assay [1] and in assay [2] was “inactive” in each case. Besides, the Potency in assay [3] is 6.74 µM (active).

As to `O=C1C(O)=C(O)C(=O)C(O)=C1O`, the Potency entry in assay [1], in assay [4], in assay [3] and in assay [5] was “inactive” throughout.

As for `CC1=CC[C@H](C(C)C)C=C1`, the Potency in assay [1] was 39.9 µM (active); in assay [4], 39.9 µM (active); in assay [5], 28.3 µM (active). Besides, the Potency result in assay [3] was “inactive”.

As for `Nc1ccccc1S(=O)(=O)c1ccccc1`, the Potency result in assay [1], in assay [4] and in assay [3] was “inactive” in each case.

In the case of `COc1cc2nc(N3CCN(C(=O)C4COc5ccccc5O4)CC3)nc(N)c2cc1OC` (configuration not stated), the Potency result in assay [1] and in assay [2] was “inactive” throughout.

Turning to `CN(C)c1ccc(/C=C/c2ccc([N+](=O)[O-])cc2)cc1`, the activity change, negative = inhibition in assay [1] is 15.9% [at 10.5 µM]; in assay [4], -1.18% [at 10.5 µM]; in assay [3] it was 3.51% [at 6.97 µM].

For the compound `O=C(O)c1ccc(-n2nc(-c3ccccc3O)nc2-c2ccccc2O)cc1`, the Potency entry in assay [1], in assay [2] and in assay [3] was “inactive” in each case.

For `O=CC1CC=CCC1` (configuration not stated), the Potency result in assay [1], in assay [4] and in assay [3] was “inactive” throughout.

On to `CCCCCCCC#N`, for which the Potency entry in assay [1], in assay [4], in assay [3] and in assay [5] was “inactive” each time.

In the case of `O=C(NCC1CN(c2ccc(N3CCOCC3=O)cc2)C(=O)O1)c1ccc(Cl)s1` (configuration not stated), the Potency entry in assay [1] and in assay [5] was “inactive” each time. Moreover, in assay [4], the Potency is 9.77 µM (active).

In the case of `CCCCCCCCCCCCN1CCCCCC1=O`, the Potency result in assay [1] and in assay [3] was “inactive” each time. For the same compound, the Potency in assay [4] is 31.7 µM (active).

Take `COc1cccc(N(C)C(=S)Oc2ccc3c(c2)CCCC3)n1`: the Potency in assay [1] was 2.75 µM (active); in assay [2], 24.5 µM (active). Also, in assay [3], the Potency entry is “inactive”.

Regarding `CCCCCCCCCCCC(=O)OC[C@@H](O)[C@H]1OC[C@H](OCCO)[C@H]1OCCO`, the Potency entry in assay [1], in assay [2] and in assay [3] was “inactive” throughout.

On to `CCCCOC(=O)CCCCCCCC(=O)OCCCC`, for which the values for the Potency in assay [1] and in assay [4] were 35.6 µM (active) and 44.8 µM (active), respectively. Besides, the Potency result in assay [3] and in assay [5] was “inactive” in each case.

On to `O=C(O)CC(=O)C(=O)O`, for which the Potency in assay [1] was 56.6 µM (active). Further, the Potency entry in assay [4], in assay [3] and in assay [5] was “inactive” in each case.

For the compound `NCc1ccccc1Sc1ccccc1CO`, the Potency in assay [1] was 21.9 µM (active); in assay [4], 9.77 µM (active). In addition, the Potency entry in assay [3] was “inactive”.

`C/C=C/C=C/CO`: the Potency result in assay [1], in assay [2] and in assay [3] was “inactive” each time.

On to `CCOCC(O)COc1ccc(NC(=O)CC[S+](C)C)cc1` (configuration not stated), for which the Potency entry in assay [1], in assay [4], in assay [3] and in assay [5] was “inactive” in each case.

On to `ClCCOCCOCCCl`, for which the Potency entry in assay [1], in assay [4], in assay [3] and in assay [5] was “inactive” throughout.

Consider `C=CC(=O)OCCOCCOCCOCCOC(=O)C=C`, for which the Potency entry in assay [1], in assay [4] and in assay [3] was “inactive” each time.

With `CN(C)CCOC(c1ccccc1)c1ccc(Br)cc1` (configuration not stated), the Potency in assay [1] was 13.8 µM (active); in assay [2], 17.4 µM (active); in assay [3], 3.38 µM (active).

For `Cc1cccc(C)c1NC(=O)CN(CC(=O)O)CC(=O)O`, the Potency entry in assay [1], in assay [4], in assay [3] and in assay [5] was “inactive” throughout.

Regarding `CC1=CCCC(C)(C)C12CCC(C)O2` (configuration not stated), the Potency result in assay [1] and in assay [3] was “inactive” in each case. In addition, the Potency in assay [4] is 79.6 µM (active).

Take `CCOC(=O)COC(=O)c1cc(Oc2ccc(C(F)(F)F)cc2Cl)ccc1[N+](=O)[O-]`: the values for the Potency in assay [1], in assay [4] and in assay [2] were 11.2 µM (active), 6.33 µM (active) and 22.4 µM (active), respectively. Further, in assay [5], the Potency result was “inactive”.

On to `O=C(O)c1ccco1`, for which the Potency entry in assay [1], in assay [4], in assay [3] and in assay [5] was “inactive” each time.

Turning to `COCC(C)OC(C)=O` (configuration not stated), the Potency result in assay [1], in assay [4], in assay [3] and in assay [5] was “inactive” throughout.

As for `CCC(CC)Nc1ccc(C)c(C)c1`, the values for the Potency in assay [1] and in assay [2] were 7.1 µM (active) and 5.64 µM (active), respectively. The Potency entry in assay [3] is “inactive”.

As for `C=C1[C@H]2CC[C@@H]3[C@H]2C(C)(C)CCC[C@]13C`, the Potency result in assay [1], in assay [4], in assay [3] and in assay [5] was “inactive” throughout.

With `CC(CC=O)c1ccccc1` (configuration not stated), the Potency is 15.9 µM (active) in assay [1], 31.7 µM (active) in assay [4] and 20 µM (active) in assay [5]. In assay [3], the Potency result is “inactive”.

As to `COc1ccc(S(=O)(=O)N2C(=O)[C@@](c3ccccc3OC)(N3C[C@H](O)C[C@H]3C(=O)N(C)C)c3cc(Cl)ccc32)c(OC)c1`, the Potency in assay [1] is 31.7 µM (active); in assay [4], 39.9 µM (active); in assay [5], 0.0894 µM (active).

In the case of `O=C(CS)Nc1ccccc1`, the Potency in assay [1] was 8.71 µM (active); in assay [4], 13.8 µM (active). Moreover, the Potency entry in assay [3] was “inactive”.

For the compound `OC[C@H]1O[C@@H](OCCc2ccc(O)cc2)[C@H](O)[C@@H](O)[C@@H]1O`, the Potency entry in assay [1], in assay [4], in assay [2] and in assay [5] was “inactive” throughout.

On to `COC(=O)c1ccc(I)cc1S(=O)(=O)NC(=O)Nc1nc(C)nc(OC)n1`, for which the Potency entry in assay [1], in assay [3] and in assay [5] was “inactive” in each case. In addition, the Potency in assay [4] is 34.1 µM (active).

Regarding `CCOC(=O)C1=C[C@]2(CC)CCCN3CCc4c(n1c1ccccc41)[C@@H]32`, the Potency result in assay [1] and in assay [2] was “inactive” throughout. Besides, in assay [3], the Potency is 0.151 µM (active).

As to `O=C1CCCCCCCCCCCC(=O)OCCO1`, the Potency in assay [1] is 71 µM (active); in assay [4], 63.3 µM (active); in assay [2] it was 39.9 µM (active); in assay [5] it was 35.6 µM (active).

For `COS(=O)(=O)C(F)(F)F`, the Potency result in assay [1], in assay [4], in assay [3] and in assay [5] was “inactive” throughout.

With `CCCCCCCCCOS(=O)(=O)O`, the Potency in assay [1] is 79.6 µM (active); in assay [4], 22.4 µM (active). Also, the Potency result in assay [3] and in assay [5] was “inactive” in each case.

For `Cc1ncc(CO)c(C=O)c1O`, the Potency result in assay [1], in assay [4], in assay [3] and in assay [5] was “inactive” each time.
